ST2 IL33 inh: IL1RL1 inhibition; AlphaLISA ST2-Fc/biotin-IL-33 interaction, 1 h; inhibition, % for hits at 17 µM; 78,000 compounds, 2.3% hits; AID 1259354; in the data active = inhibition above about 30%
Target sequence (Q01638 whole entry, looked up): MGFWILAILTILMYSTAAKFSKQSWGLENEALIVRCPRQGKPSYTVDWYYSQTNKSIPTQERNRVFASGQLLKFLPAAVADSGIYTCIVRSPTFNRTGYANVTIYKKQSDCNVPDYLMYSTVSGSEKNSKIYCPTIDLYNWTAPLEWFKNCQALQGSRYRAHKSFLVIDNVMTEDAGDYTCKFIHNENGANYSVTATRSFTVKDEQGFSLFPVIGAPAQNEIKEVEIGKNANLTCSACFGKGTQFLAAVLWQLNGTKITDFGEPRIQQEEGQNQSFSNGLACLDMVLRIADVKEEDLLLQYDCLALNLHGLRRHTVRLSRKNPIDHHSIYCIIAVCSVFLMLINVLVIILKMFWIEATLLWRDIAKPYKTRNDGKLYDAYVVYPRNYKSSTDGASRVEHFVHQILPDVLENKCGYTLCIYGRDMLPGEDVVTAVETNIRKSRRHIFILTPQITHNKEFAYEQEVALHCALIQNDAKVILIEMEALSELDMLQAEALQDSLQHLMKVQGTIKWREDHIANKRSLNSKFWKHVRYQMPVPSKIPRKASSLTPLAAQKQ
* hit, by the source's call; i = inactive; ! = not confirmed by another sample. The full list was thinned out, with hits kept by preference.

SMILES	ST2 IL33 inh
COc1ccccc1NC(=O)Nc1cccc2cccnc12	i
CCCCC1CCCN1c1cc(C2CCNCC2)ncn1 (stereo not drawn)	i
COc1ccc(N=Cc2c(C)c(Cl)c(C)c([N+](=O)[O-])c2O)cc1OC	i
O=C(CCC(=O)N1CCCCC1CCc1cccc(O)c1)NC1CCCC1 (stereo not drawn)	i
CCN(CC)C(=O)Cn1cc(C(=O)NCCc2ccco2)nn1	i
COc1ccc(N(C(=O)c2ccc(Br)o2)C2C=CS(=O)(=O)C2)c(OC)c1 (stereo not drawn)	i
COc1ccc(CNc2ccc3c(c2)ncn3C(C)(C)C)cc1OC	i
c1coc(-c2nnc([C@H]3CCN(Cc4ncc[nH]4)C3)o2)c1	i
O=C(Nc1ccc2nc(-c3ccco3)c(-c3ccco3)nc2c1)N1CCSCC1	30%*
Cc1cc(NS(=O)(=O)c2ccc(NC(=O)COc3ccc(C(C)C)c(C)c3)cc2)nc(C)n1	i
COc1ccc(S(=O)(=O)Nc2cc(C)cc(C)c2)cc1	i
CC(C)(C)c1ccc(C(=O)N2CCN(c3ccc([N+](=O)[O-])c(NCc4ccco4)c3)CC2)cc1	31%*
CCCNC(=O)c1nn2c(c1Cl)NC(c1ccc(C)cc1)CC2C(F)(F)F (stereo not drawn)	i
COc1ccc(/C=c2\sc3n(c2=O)CN(c2cccc(F)c2)CN=3)cc1	35%*
COc1ccc(-n2nc3c(c2NC(=O)C(C)(C)C)CSC3)cc1	i
Cn1cc(C(=O)NC2CCCCCC2)c2c3ccccc3n(C)c2c1=O	i
Cc1cc([N+](=O)[O-])c(C)cc1-c1ccc(/C=C(\C#N)c2nc3ccccc3[nH]2)o1	38%*
Cc1ccc2nc(CNC(=O)CN3C(=O)CCc4cc(S(=O)(=O)N5CCCC5)ccc43)[nH]c2c1	i
O=C(O)c1cccc2c1NC(c1ccc(F)cc1)C1CC=CC21 (stereo not drawn)	50%*
O=C(Nc1ccc(Cl)cc1)Nc1ccc(=O)n2c1[C@@H]1C[C@@H](CN(C(=O)c3ccc(F)cc3)C1)C2	i
CCOc1ccc(C2CC(=O)N2C2(C(=O)Nc3ccc(OC)cc3)CCCCC2)cc1OC (stereo not drawn)	i
CCCCN1C(=O)/C(=c2\sc3nc(-c4ccc(OC)cc4)nn3c2=O)c2ccccc21	i
Cc1ccc(C2=NN(C(=O)CCC(=O)O)C(c3ccc(Br)cc3)C2)cc1 (stereo not drawn)	38%*!
COc1ccc(Nc2cc(C)nc3c(C)c(C)ccc23)cc1	i
Cc1nc(Nc2ccc(F)cc2)c2oc3ccccc3c2n1	i
SMILES	ST2 IL33 inh
COc1ccc(NC(=O)c2sc3ccccc3c2Cl)cc1Cl	i
CN(C)c1ccc(/C=c2\sc3nc4ccccc4n3c2=O)cc1	i
N#Cc1c(-n2cccc2C=O)sc2c1CCCC2	i
Cc1ccc2nsnc2c1NC(=O)COc1ccccc1[N+](=O)[O-]	32%*
O=C(COc1ccc(Cl)cc1Cl)N1CCCCC1	i
COc1ccc(Nc2cc(C)nc(N3CCN(S(=O)(=O)c4ccc(OC)cc4)CC3)n2)cc1	i
COc1cc(/C=C/c2nc3ccccc3c(=O)n2-c2cccc([N+](=O)[O-])c2)ccc1O	i
O=C(Nc1ccccc1O)c1cc2ccccc2o1	i
O=C1c2ccccc2C(=O)N1CCc1ccccc1	i
Cn1cncc1-c1nnc([C@H]2CCN(Cc3c[nH]c4ccccc34)C2)o1	i
O=C1CCCN1c1ccccc1O	i
CCCC(O)=C1C(=O)CC(C)(C)CC1=Nc1ccncc1	i
Cc1cc(N2C(=O)c3cccc([N+](=O)[O-])c3C2=O)no1	i
CC1CCC(NC(=O)C2CCC(CNS(=O)(=O)c3cccc4nsnc34)CC2)CC1 (stereo not drawn)	i
c1ccc(C2(CNc3ccccn3)CCCC2)cc1	i
O=C(Nc1c(C(=O)Nc2ccc(Br)cc2)cnn1-c1ccccc1)c1cccc(F)c1	i
C[C@H]1[C@@H]2[C@@H](O)[C@H]([C@H](C)C(=O)N3CCCC3)CC[C@@]2(C)CC[C@@H]1NC(=O)c1cncnc1	i
Cc1cc(N(C)C)nc(Nc2ccc(NC(=O)CCC3CCCC3)cc2)n1	i
CCOC(=O)c1sc(-c2ccccc2)c(C#N)c1C	i
Cc1cc(NC(=O)c2cc3c(=O)n4ccccc4nc3s2)ccc1Br	i
O=C(NC1CCCCCC1)c1cnccn1	i
O=C(CN1CCCCCC1)N1CCCc2c1c(=O)oc1ccc(O)cc21	i
Fc1ccc(CN2CCN(c3ccccn3)CC2)cc1Br	33%*
CN(C)CCCn1c(-c2ccc([N+](=O)[O-])cc2)csc1=Nc1ccccc1	51%*
Cc1nc2c(c(=O)[nH]1)CCN(C(=O)Cn1cc(C(F)(F)F)ccc1=O)C2	i
SMILES	ST2 IL33 inh
CCOC(=O)c1sc2ccc(S(=O)(=O)N3CCCCC3)cc2c1N	i
O=C(Nc1ccc2c(c1)CN(C(=O)/C=C/c1cccs1)CC2)c1ccccn1	i
CC1(c2ccc(Cl)cc2)CC(C)(C)N(C(=O)CSC#N)c2ccccc21 (stereo not drawn)	i
CSC1CCCCC1(O)CSc1nc2ccccc2s1 (stereo not drawn)	i
COC(=O)c1ccc(C2C=C(c3ccccc3)Nc3nc4ccccc4n32)cc1 (stereo not drawn)	i
Cc1cc(Nc2ccccc2)nc(Nc2ccc(NC(=O)C3CCCCC3)cc2)n1	i
O=C(CN1C(=O)S/C(=C\c2ccccc2OCc2cccc(F)c2)C1=O)N1CCOCC1	30%*
COc1cccc(NC(=O)/C(C#N)=C\c2cn(Cc3ccc(C)cc3)c3ccccc23)c1	30%*
Nc1ccccc1N=Cc1cc(Br)cc(Cl)c1O	i
O=C1c2ccccc2C(=O)C1c1ccc(-c2ccccc2)cc1	i
COc1cccc(OCCOc2ccc(/C=C3\C(=O)NN(c4ccccc4)C3=O)cc2)c1	i
CN(C)C(=O)c1ccc2c(c1)N(CC(=O)NC1CCCCCC1)C(=O)C1CCCCN21 (stereo not drawn)	i
O=[N+]([O-])c1ccc(N2CCN(Cc3ccsc3)CC2)cc1	i
COCCNC(=S)N[C@H]1C[C@H]2C(=O)NC[C@@H](CCC(=O)N3CCN(c4ccccc4)CC3)N2C1	i
COc1ccc(CN2CCN(c3ccccc3OC)CC2)cc1OC	30%*
CN1C[C@@H](NC(=O)CCC(=O)O)C[C@H]1c1nc(-c2ccccc2)no1	i
Cc1ccc(C2C(C#N)=C(N)SC(N)=C2C#N)o1	32%*
Cc1ccc(-c2nnc(CNCC3CCCN(S(C)(=O)=O)C3)o2)n1C (stereo not drawn)	i
Cc1nc2c(C(=O)NC3CCC(C)CC3)c[nH]n2c(=O)c1Cc1ccccc1F (stereo not drawn)	i
Nc1ccc(-c2c3ccccc3nc3cc(N)ccc23)cc1	61%*
C=CCOc1ccc(/C=C2/C(=O)N(c3ccc(Cl)c(Cl)c3)N=C2C)cc1OC	i
O=c1cc[nH]c2ccc([N+](=O)[O-])cc12	i
O=C(Nc1ccc(Br)cc1)c1cc(-c2ccc(Cl)cc2)on1	i
Cc1cccc(C)c1NC(=O)CSc1nnc(-c2ccccc2)c(-c2ccccc2)n1	i
O=C(O)CCCC(=O)Nc1cccc([N+](=O)[O-])c1	i
NC(=O)c1ccnc(-c2ccc(F)cc2Cl)c1	i
CCc1ccc(S(=O)(=O)N2CCSC2c2ccccc2OC)cc1 (stereo not drawn)	i
Cc1ccsc1[C@@H]1CCN(Cc2ccc(-c3cncnc3)cc2)C[C@H]1O	i
CCOC(=O)C1CCN(C(=O)C2c3ccccc3Oc3ccccc32)CC1	i

Bioassay records (PubChem BioAssay)
